# From PubChem BioAssay
# Most compounds without a hit are left out; they make up all but 2.7% or so of the library.
# ERG Ets-DNA blk – qHTS for Small Molecule Inhibitors of the ERG Ets/DNA interaction | hit rate 0.028% among 370,000 | AID 624246, 2012 | Transcriptional regulator ERG (Homo sapiens), P11308 | fluorescence polarization, His-ERG Ets domain / labelled DNA | Potency, µM (top dose mostly 76.9 µM), without a hit: at the top dose FP activity, negative = inhibition, usual class: inhibitors; active = well fitted inhibition curve with a large enough effect in the polarisation, with a control signal flat; inconclusive = small, poorly fitted or top-dose-only effect, or effect the other way, or a change in a side signal; inactive = no such curve, though single readings can be large or run the other way; the % refers to the polarisation;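 note: polarization taken with two DNA probes labelled with fluorescein and Texas red; potency is the fitted concentration of half-maximal effect; % of control where 0% means no effect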
# Target sequence (P11308 whole entry, looked up, the tested form may be a part): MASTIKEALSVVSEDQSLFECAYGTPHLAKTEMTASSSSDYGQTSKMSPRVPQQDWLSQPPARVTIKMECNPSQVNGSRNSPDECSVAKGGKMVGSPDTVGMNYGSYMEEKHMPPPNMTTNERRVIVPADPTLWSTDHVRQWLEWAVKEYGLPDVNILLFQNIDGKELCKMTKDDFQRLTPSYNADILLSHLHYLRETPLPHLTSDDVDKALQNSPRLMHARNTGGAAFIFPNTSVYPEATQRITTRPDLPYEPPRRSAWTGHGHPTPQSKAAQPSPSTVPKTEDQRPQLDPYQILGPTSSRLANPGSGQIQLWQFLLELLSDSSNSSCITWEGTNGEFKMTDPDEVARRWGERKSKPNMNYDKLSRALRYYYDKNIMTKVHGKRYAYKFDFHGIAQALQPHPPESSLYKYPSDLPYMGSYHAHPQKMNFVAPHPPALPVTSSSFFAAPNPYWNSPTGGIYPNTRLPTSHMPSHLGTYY
#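 His-tagged ERG Ets domain (1 uM in the protein solution; 300mM KCl, 50mM Tris-HCl, 1mM EDTA, 1mM DTT, pH 7.5) received compound, then a probe mix of 5 nM fluorescein-DNA and 100nM Texas-615-DNA. Fluorescence polarization was read for both dyes.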
# Nrf2 ARE act – qHTS of Nrf2 Activators; hit rate 0.31% among 410,000; AREc32 ARE-luciferase reporter (MCF7-derived line), luminescence, 24 h; Potency, µM (doses to about 46.1 µM), for the others: at the top dose activation, usual class: activators; AID 624171, 2012; note: potency is the fitted concentration of half-maximal effect; % of control where 0% means no effect; nearly all actives have a fitted effect of over 65% in size
#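 Nrf2 activation is followed as ARE-luciferase induction in the AREc32 line after one day of compound treatment; luminescence is read with Steady-Glo.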
# A549 tox-1 – Nrf2 qHTS screen for inhibitors: counterscreen for cytotoxicity | AID 504648, 2011 | A549 ARE-Fluc cells, CellTiter-Fluor viability, 18-24 h | hit rate 0.16% among 390,000 | Potency, µM (highest dose often 46 µM), inactives show at the highest dose activity change, negative = cytotoxicity, usual class: inhibitors; note: potency is the fitted concentration of half-maximal effect; % is set by controls: 0 for no effect and ±100 for the full control effect
#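 A549 ARE-Fluc cells in 5% FBS OPTI-MEM, 5000 cells/well, rested 2 h then exposed to compounds in concentration-response for 18-24 h at 37 °C. Viability by CellTiter-Fluor fluorescence (Ex 405/Em 525) after 30 min; luciferase luminescence (BugLite, 15 min, RT) read afterwards.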
# Nrf2 inh – Nrf2 qHTS screen for inhibitors; A549 ARE-Fluc reporter, luciferase luminescence, 18-24 h; Potency, µM (top dose mostly 46 µM), without a hit: at the top dose activity change, negative = inhibition, hits mostly inhibitors; hit rate 2.1% among 360,000; note: potency is the fitted concentration of half-maximal effect; % is set by controls: 0 for no effect and ±100 for the full control effect; nearly all actives have a fitted effect of over 60% in size
#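 Quantitative HTS in A549 cells stably bearing an antioxidant response element-firefly luciferase construct. Inhibition of Nrf2-driven transcription was scored by luminescence after 18-24 h of compound exposure at 37 °C.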
# LDHA block – qHTS assay for inhibitors of human lactate dehydrogenase | L-lactate dehydrogenase A chain (Homo sapiens), P00338 | purified LDHA, NADH/diaphorase-resazurin fluorescence; hits give low values | activity change, % (values are at about 110 or 230 µM) | hit rate 0.15% among 480,000 | AID 1347041, 2019; in the data active = activity change below about -30%; inconclusive = mostly about -25% to -30%;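 note: plate controls were DMSO wells for no effect and wells without enzyme for full effect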
#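 Human LDH5 (2 nM) was incubated with 0.06 mM NADH and 0.2 mM pyruvate for 5 min at room temperature in Tris pH 7.4. Remaining NADH was coupled through diaphorase/resazurin, and resorufin fluorescence was read at 0 and 20 min.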
# ALOX12 inh – Primary qHTS assay for inhibitors of human arachidonate 12S-lipoxygenase (ALOX12): Round 2; Polyunsaturated fatty acid lipoxygenase ALOX12 (Homo sapiens), P18054; purified 12hLO, xylenol orange hydroperoxide absorbance; Potency, µM (series often up to 108 µM), for inactives: at the top dose activity change, negative = inhibition, most hits filed as inhibitors; hit rate 1.1% among 580,000; AID 1671190, 2021; note: potency is the fitted concentration of half-maximal effect; % is set by controls: 0 for no effect and ±100 for the full control effect
#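 Purified human 12hLO at 150 nM in 25 mM Hepes, 0.01% Triton X-100, pH 7.0, preincubated 15 min at room temperature with compound. Reaction started with 40 uM arachidonic acid, 30 min at room temperature. Hydroperoxide measured by Fe-xylenol orange, 573/405 nm absorbance ratio.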
# FLuc counter 3 – Nrf2 qHTS screen for inhibitors: Purified Fluc Biochemical Counterscreen for Hit Validation; shares compounds with Nrf2 inh; purified firefly luciferase, luminescence inhibition; Potency, µM (series often up to 57.5 µM), for inactives: at the top dose activity change, negative = inhibition, usual class: inhibitors; hit rate 4% among 1,400; AID 720522, 2013; note: potency is the fitted concentration of half-maximal effect; % is set by controls: 0 for no effect and ±100 for the full control effect; nearly all actives have a fitted effect of over 65% in size
# A549 tox-2 – Nrf2 qHTS screen for inhibitors: A549 ARE-Fluc Cytotoxicity Counterscreen for Hit Validation | shares compounds with Nrf2 inh | A549 ARE-Fluc cells, cytotoxicity counterscreen | Potency, µM (titrated, usually from 46.1 µM), without a hit: at the top dose activity change, negative = cytotoxicity, hits mostly inhibitors | hit rate 2% among 1,400 | AID 720523, 2013;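 note: potency is the fitted concentration of half-maximal effect; cells exposed to compounds for 18 to 24 hours; % is set by controls: 0 for no effect and ±100 for the full control effect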
# Nrf2 ARE inh – Nrf2 qHTS screen for inhibitors: Nrf2 A549 ARE-Fluc Confirmation Assay for Hit Validation | shares compounds with Nrf2 inh | A549 ARE-firefly luciferase reporter, luminescence | Potency, µM (highest dose often 46.1 µM), without a hit: at the highest dose activity change, negative = inhibition, usual class: inhibitors | hit rate 74% among 1,400; note: potency is the fitted concentration of half-maximal effect; % is set by controls: 0 for no effect and ±100 for the full control effect; nearly all actives have a fitted effect of over 65% in size
# Active calls of the source: *; u = inconclusive; x = no result given; [ ] = another dose, or the depositor's remark. Unless noted, calls come from the whole dose curve; as a rule, active = well fitted curve in the direction sought with a large enough effect; inconclusive = small, poorly fitted or top-dose-only effect, or another doubt; inactive = no such curve, though single readings can be large; an effect the other way counts as inactive or inconclusive.
SMILES,ERG Ets-DNA blk,Nrf2 ARE act,A549 tox-1,Nrf2 inh,LDHA block,ALOX12 inh,FLuc counter 3,A549 tox-2,Nrf2 ARE inh
CN1/C(=C/c2cccc[n+]2C)Sc2ccccc21,-2%,-1%,12µM*,0.82µM*,-10,0%,-1%,u,2.1µM*
CC(C)CC(=O)Nc1ccc2oc(-c3ccc(F)cc3Cl)nc2c1,x,x,x,x,10,43%,x,x,x
COc1ccc(-c2nnc(NC(=O)c3ccc(S(=O)(=O)N4CCc5ccccc5C4)cc3)o2)cc1,-9%,0%,-10%,2.8µM*,0,x,0%,-25%,8.2µM*
C=CCOc1ccc(CN(C)C(=O)c2ccc(CNS(=O)(=O)c3ccc(C)c(C)c3)cc2)cc1,-3%,1%,u,9.2µM*,-1,20%,0%,-25%,u
CN(Cc1ccc(Cl)c(Cl)c1)C(=O)c1cccc(S(=O)(=O)N2CCN(Cc3ccccc3)CC2)c1,2%,0%,-20%,9.2µM*,1,31%,-2%,-24%,u
O=C(NN(c1ccccc1)c1ccccc1)c1ccc([N+](=O)[O-])o1,0%,u,-5%,-10%,12,-15%,x,x,x
Cc1ccc(Cl)cc1NC(=O)/C(C#N)=C/c1c(C)n(Cc2ccccc2)c2ccccc12,-2%,0%,3%,-10%,-4,u,x,x,x
O=C(CN1CCN(C(=O)CCNS(=O)(=O)c2ccc3ccccc3c2)CC1)Nc1cccc(F)c1,x,x,x,x,0,8%,x,x,x
CCOc1ccc(NS(=O)(=O)c2ccc(C(=O)N3CCCCC3)cc2)cc1,-6%,0%,-4%,u,0,7%,x,x,x
Cc1ccc(S(=O)(=O)CC2CSc3nc4ccccc4n32)cc1 (configuration not stated),x,-1%,0%,0.73µM*,-1,3%,0%,-1%,1.3µM*
CCC(CC)C(=O)Nc1ccc(Sc2ccc([N+](=O)[O-])cc2)cc1,-4%,5%,u,3.7µM*,-5,5%,1%,-10%,18µM*
CCOc1ccc(CCNc2ncnc3onc(-c4ccc(Cl)cc4)c23)cc1,-3%,-1%,-9%,7.3µM*,-6,-12%,2%,0%,13µM*
O=C(Nc1ncc(Cc2ccc(C(F)(F)F)cc2)s1)c1ccc(-c2cccc([N+](=O)[O-])c2)o1,-8%,0%[9.22 µM],-5%,5.8µM*,-9,u,2%,-1%,6.5µM*
O=C(c1cc2cc([N+](=O)[O-])ccc2oc1=O)N1CCN(c2ccccc2)CC1,x,x,x,x,-3,1%,x,x,x
N#Cc1c(-c2cccnc2)c2c([nH]c1=S)CCCC2,5%,0%,-1%,u,12,u,x,x,x
CCOc1cccc(C(=O)NC(=S)Nc2cccnc2)c1,18%,4%,-1%,u,-3,-22%,x,x,x
CSc1nsc(/C=C/Nc2ccc(F)cc2)c1C#N,21%,u,-20%,-9%,13,u,x,x,x
COc1ccc(Cl)cc1NC(=O)c1cc2c(=O)n3ccccc3nc2s1,-4%,10%,-25%,1.6µM*,-3,-23%,-8%,u,23µM*
CN(C)S(=O)(=O)c1ccc(NC(=O)CN2CCN(c3ccc(O)cc3)CC2)cc1,x,x,x,x,66,u,x,x,x
